According to PubChem BioAssay:
Activity calls are given as the source filed them.

Tests used:
Albumin (Bos taurus) = Albumin (Bos taurus) (UniProt P02769); assay: compounds binding labelled BSA control protein – biochemical, small-molecule microarray, Alexa647 label, 635/667 nm fluorescence, artefact control for SMM control protein annotation, profiling panel (AID 1118); conditions: BSA-A647 binding, fluorescence 635 nm, higher = more signal;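 also: score merges 667 nm emission intensity and signal-to-noise per printed compound spot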
Sequence of Albumin (Bos taurus) (P02769 whole entry, looked up): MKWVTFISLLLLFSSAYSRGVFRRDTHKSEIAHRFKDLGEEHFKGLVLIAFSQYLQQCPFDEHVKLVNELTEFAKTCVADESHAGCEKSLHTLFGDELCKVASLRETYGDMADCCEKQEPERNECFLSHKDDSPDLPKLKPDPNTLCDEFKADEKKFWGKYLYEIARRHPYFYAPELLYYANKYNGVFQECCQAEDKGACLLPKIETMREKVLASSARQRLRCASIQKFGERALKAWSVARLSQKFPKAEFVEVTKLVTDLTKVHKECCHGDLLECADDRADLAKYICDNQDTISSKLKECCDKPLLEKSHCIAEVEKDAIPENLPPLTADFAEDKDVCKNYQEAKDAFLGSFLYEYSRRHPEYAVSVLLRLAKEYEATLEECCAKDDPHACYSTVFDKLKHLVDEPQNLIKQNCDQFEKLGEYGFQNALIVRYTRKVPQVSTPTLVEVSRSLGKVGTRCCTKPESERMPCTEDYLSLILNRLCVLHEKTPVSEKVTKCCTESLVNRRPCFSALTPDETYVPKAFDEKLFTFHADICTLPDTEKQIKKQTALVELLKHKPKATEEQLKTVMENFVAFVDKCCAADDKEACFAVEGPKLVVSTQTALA

[1] = probe aXIP binding to arrayed compounds – biochemical, NeuroSMM set, 635/667 nm fluorescence, primary screen (AID 1119); conditions: small-molecule microarray, higher = more signal, called active from +8 up or from −8 down;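 also: probe is the protein aXip251-270 applied at 1 µg/mL to compound-printed slides; binding of probe to printed compounds measured as 667 nm fluorescence plus signal to noise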
[2] = probe aNOTCH3 binding on compound microarray – biochemical, small-molecule microarray, 635/667 nm fluorescence, primary screen (AID 1120); conditions: higher = more signal;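 also: probe is a biotin-tagged antibody raised against NOTCH3 rather than NOTCH3 protein; score merges spot fluorescence near 667 nm with spot signal to noise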
[3] = probe aNOTCH2 binding on compound microarray – biochemical, small-molecule microarray, 635/667 nm fluorescence, primary screen (AID 1121); conditions: higher = more signal;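 also: score merges feature fluorescence read at 667 nm with its signal to noise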
[4] = target: Carbonic anhydrase 2 (Homo sapiens) (UniProt P00918); assay: compounds binding carbonic anhydrase 2 – biochemical, small-molecule microarray, Alexa647-labelled CAII, profiling panel (AID 1122); conditions: CAII-A647 binding fluorescence, higher = more signal
[5] = COS7 lysate on small-molecule microarray, probe aHis, 635 nm (AID 1123); conditions: COS7 cell lysate, fluorescence, higher = more signal;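 also: z-score combines 667nm fluorescence intensity with signal-to-noise per printed compound spot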
[6] = probe aLAP1 signal on lysate-treated microarray – cell lysate, small-molecule microarray, COS7 lysate, primary screen (AID 1124); conditions: probe aLAP1, fluorescence, higher = more signal;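 also: lysate comes from COS7 cells expressing LAP1 and is applied at 0.3 µg/mL; score merges spot fluorescence near 667 nm with signal-to-noise over triplicate slides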
Sam68 (KHDRBS1) = assay: compounds binding KHDRBS1 protein – biochemical, small-molecule microarray, 635 nm fluorescence, primary screen (AID 1125); conditions: higher = more signal;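 also: score merges 667 nm channel intensity with signal to noise over triplicate slides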
[7] = system: Chordin-like protein 2 (CHRDL2); assay: compounds binding chordin-like 2 – biochemical, small-molecule microarray, 635 nm fluorescence, primary screen (AID 1126); conditions: fluorescence 635 nm, higher = more signal;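 also: printed compound slides probed with Chrdl2 protein at 4 µg/mL for 1 h at 4 C; score merges 667 nm emission intensity with signal to noise over three replicate slides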
[8] = target: Concanavalin-A (Canavalia ensiformis) (UniProt P02866); assay: compounds binding concanavalin A lectin – biochemical, small-molecule microarray, Alexa647 label, 635 nm, artefact control for SMM control protein annotation, primary screen (AID 1127); conditions: ConA-A647 binding fluorescence, higher = more signal;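 also: z combines 667 nm emission intensity with signal-to-noise across three replicate slides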
Sequence of Concanavalin-A (Canavalia ensiformis) (P02866 whole entry, looked up): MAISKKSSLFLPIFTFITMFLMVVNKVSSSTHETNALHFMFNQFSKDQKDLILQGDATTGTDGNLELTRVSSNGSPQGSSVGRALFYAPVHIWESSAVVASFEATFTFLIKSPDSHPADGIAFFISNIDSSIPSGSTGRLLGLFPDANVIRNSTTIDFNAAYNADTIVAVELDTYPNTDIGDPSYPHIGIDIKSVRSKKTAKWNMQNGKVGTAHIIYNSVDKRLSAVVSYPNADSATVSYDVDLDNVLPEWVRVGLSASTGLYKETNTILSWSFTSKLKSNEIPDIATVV

[9] = compounds binding Alexa647 anti-His antibody – biochemical, small-molecule microarray, 635 nm fluorescence, artefact control for SMM control protein annotation, primary screen (AID 1128); conditions: higher = more signal;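 also: score merges feature fluorescence with signal-to-noise for each printed compound spot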
[10] = system: Human papillomavirus type 1a E7 protein (residues 1-88); assay: HPV1a E7 small-molecule binders, primary screen, biochemical, small-molecule microarray, residues 1-88, 635 nm (AID 1129); conditions: small-molecule microarray binding, fluorescence 635 nm; higher = more signal
[11] = target: Focal adhesion kinase 1 (Homo sapiens) (UniProt Q05397); assay: PTK2 protein binding on printed compound slides – biochemical, small-molecule microarray, 635/667 nm fluorescence, BSA, DTT, primary screen (AID 1130); conditions: 635 nm fluorescence, higher = more signal;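 also: composite of spot emission at 667 nm and signal to noise over triplicate slides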
Sequence of Focal adhesion kinase 1 (Homo sapiens) (Q05397 whole entry, looked up): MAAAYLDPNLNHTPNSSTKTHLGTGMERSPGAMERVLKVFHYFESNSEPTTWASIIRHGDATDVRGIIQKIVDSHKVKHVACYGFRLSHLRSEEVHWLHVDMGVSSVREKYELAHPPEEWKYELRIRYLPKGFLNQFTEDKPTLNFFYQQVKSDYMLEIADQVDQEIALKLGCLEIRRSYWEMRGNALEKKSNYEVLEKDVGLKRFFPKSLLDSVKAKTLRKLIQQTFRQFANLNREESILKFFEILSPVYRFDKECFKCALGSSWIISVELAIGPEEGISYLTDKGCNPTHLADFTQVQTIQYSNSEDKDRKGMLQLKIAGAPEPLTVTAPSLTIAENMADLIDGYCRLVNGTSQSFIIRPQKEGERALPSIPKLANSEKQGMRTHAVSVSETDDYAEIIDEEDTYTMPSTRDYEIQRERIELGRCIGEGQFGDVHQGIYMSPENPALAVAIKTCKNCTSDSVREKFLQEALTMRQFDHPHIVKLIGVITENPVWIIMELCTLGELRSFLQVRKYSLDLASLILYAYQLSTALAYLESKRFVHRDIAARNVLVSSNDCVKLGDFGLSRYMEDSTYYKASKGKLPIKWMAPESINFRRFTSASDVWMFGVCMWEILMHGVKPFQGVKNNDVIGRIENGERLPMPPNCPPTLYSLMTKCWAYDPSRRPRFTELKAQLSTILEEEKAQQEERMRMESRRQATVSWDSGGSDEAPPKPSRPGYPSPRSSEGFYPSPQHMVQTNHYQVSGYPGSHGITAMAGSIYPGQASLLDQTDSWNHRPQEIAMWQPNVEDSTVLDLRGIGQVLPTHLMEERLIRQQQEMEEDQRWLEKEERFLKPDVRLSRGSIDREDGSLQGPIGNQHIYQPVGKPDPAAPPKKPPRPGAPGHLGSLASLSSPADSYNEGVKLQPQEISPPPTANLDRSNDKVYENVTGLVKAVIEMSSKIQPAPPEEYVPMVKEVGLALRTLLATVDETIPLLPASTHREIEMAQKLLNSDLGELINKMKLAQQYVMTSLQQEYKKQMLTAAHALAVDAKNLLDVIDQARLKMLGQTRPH

[12] = system: Fibrinogen (Alexa647-labelled); assay: Alexa647-fibrinogen binding to printed small molecules – biochemical, small-molecule microarray, 635/667 nm fluorescence, artefact control for SMM control-protein annotation, profiling panel (AID 1131); conditions: fibrinogen-A647 binding fluorescence, higher = more signal;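 also: z-score merges 667 nm fluorescence with per-spot signal-to-noise over triplicate slides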
[13] = target: Follistatin (Homo sapiens) (UniProt P19883); assay: FST protein binding to printed compounds – biochemical, small-molecule microarray, 635/667 nm fluorescence, primary screen (AID 1132); conditions: 635 nm fluorescence, higher = more signal
Sequence of Follistatin (Homo sapiens) (P19883 whole entry, looked up): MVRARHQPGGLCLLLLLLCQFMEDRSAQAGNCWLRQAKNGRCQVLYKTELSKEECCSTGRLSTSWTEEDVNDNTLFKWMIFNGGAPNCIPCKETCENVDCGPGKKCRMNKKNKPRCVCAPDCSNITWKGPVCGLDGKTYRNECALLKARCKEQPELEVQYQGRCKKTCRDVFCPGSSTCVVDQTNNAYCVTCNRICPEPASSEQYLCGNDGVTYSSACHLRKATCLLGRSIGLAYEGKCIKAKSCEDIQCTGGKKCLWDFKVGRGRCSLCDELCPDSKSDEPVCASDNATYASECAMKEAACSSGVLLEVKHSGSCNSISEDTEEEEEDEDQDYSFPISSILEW

[14] = target: Fibroblast growth factor 2 (Homo sapiens) (UniProt P09038); assay: basic fibroblast growth factor binding to printed compounds – biochemical, small-molecule microarray, 635/667 nm fluorescence, primary screen (AID 1133); conditions: FGF2, fluorescence 635/667, higher = more signal
Sequence of Fibroblast growth factor 2 (Homo sapiens) (P09038 whole entry, looked up): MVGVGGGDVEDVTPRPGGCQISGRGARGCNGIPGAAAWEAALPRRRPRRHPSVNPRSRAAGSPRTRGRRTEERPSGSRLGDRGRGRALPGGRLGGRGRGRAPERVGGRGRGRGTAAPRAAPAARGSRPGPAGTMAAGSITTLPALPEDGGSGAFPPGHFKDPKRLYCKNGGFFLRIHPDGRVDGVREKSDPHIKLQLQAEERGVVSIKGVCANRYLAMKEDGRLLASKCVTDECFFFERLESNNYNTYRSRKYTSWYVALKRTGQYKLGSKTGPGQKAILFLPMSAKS

[15] = JC-1 mitochondrial potential readout, lung cancer cells – cell-based, A549, JC-1 fluorescence, basal, 24 h, 100 nL, profiling panel (AID 1138); conditions: higher = more signal;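 also: A549 lung adenocarcinoma cells under basal conditions with no added stimulus; test concentration not given here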
Lefty1 = Lefty1 protein binding to printed compounds – biochemical, small-molecule microarray, 635/667 nm fluorescence, primary screen (AID 1139); conditions: fluorescence 635/667, higher = more signal
[16] = system: wheat germ agglutinin (Triticum aestivum), Alexa647-labelled; assay: Alexa647-WGA lectin binding to printed small molecules – biochemical, small-molecule microarray, 635/667 nm fluorescence, artefact control for SMM control-protein annotation, profiling panel (AID 1140); conditions: WGA-A647 binding, 635 nm fluorescence, higher = more signal;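 also: score merges 667 nm feature emission with signal to noise over triplicate slides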
[17] = target: Luciferin 4-monooxygenase (Photinus pyralis) (UniProt P08659); assay: inhibition of purified Photinus pyralis luciferase – biochemical, luminescence, purified enzyme, 2006 set, primary screen (AID 1141); conditions: purified firefly luciferase, SteadyGlo luminescence, 30 min; higher = more signal, called active from +8 up or from −8 down;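 also: cell-free assay with purified firefly luciferase at 100 ng per well in PBS; test concentration not given here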
Sequence of Luciferin 4-monooxygenase (Photinus pyralis) (P08659 whole entry, looked up): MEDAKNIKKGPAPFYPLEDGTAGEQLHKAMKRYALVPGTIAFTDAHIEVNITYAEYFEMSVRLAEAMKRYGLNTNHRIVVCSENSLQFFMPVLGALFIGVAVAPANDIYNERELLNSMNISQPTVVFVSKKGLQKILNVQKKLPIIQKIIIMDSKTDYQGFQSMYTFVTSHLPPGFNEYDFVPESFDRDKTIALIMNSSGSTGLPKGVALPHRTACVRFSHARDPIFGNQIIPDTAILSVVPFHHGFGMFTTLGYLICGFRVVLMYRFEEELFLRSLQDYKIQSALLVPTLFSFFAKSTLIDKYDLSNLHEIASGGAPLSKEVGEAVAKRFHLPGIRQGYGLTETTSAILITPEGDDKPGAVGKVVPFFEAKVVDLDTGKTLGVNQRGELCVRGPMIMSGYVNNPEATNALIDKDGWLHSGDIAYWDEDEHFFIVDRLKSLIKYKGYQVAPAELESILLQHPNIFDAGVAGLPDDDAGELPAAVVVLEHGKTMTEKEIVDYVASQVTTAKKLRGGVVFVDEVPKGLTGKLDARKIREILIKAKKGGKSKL

| Compound | composite z-score (Albumin (Bos taurus)) | composite Z-score [1] | composite z-score [2] | composite z-score [3] | composite z-score [4] | composite z-score [5] | composite z-score [6] | composite z-score (Sam68 (KHDRBS1)) | composite z-score [7] | composite z-score [8] | composite z-score [9] | composite z-score [10] | composite z-score [11] | composite z-score [12] | composite z-score [13] | composite z-score [14] | z-score [15] | composite z-score (Lefty1) | composite z-score [16] | z-score [17] |
| --- | --- | --- | --- | --- | --- | --- | --- | --- | --- | --- | --- | --- | --- | --- | --- | --- | --- | --- | --- | --- |
| CC1CC/C=C\[C@H]2OC34C=CCN(CCN5CCOCC5)C(=O)[C@H]3N(CCCO)C(=O)[C@@H]4C2C(=O)O1 (stereo not given in full) | -1.3 | 0.0485 (inactive) | -0.068 | -0.164 | 0.91 | -0.531 | 0.305 | 0.0414 | -0.727 | -0.187 | 0.549 | -1.13 | -0.381 | -1.22 | -0.298 | -0.311 | -0.296 | -0.265 | -0.133 | 0.201 (inactive) |
| CN(C)C(=O)[C@]1(Cc2ccccc2)N=C(c2ccc(OCCCO)cc2)O[C@@H]1c1ccccc1CN=[N+]=[N-] | 0.981 | 0.0333 (inactive) | 0.34 | 0.0488 | 0.582 | 2.63 | 0.407 | 1.31 | -0.321 | 0.922 | 0.997 | 1.21 | 0.438 | 1.02 | 1.04 | 0.287 | 0.829 | 0.463 | 0.569 | 0.361 (inactive) |
| C=CC1c2cc(O)c(OC)cc2CCN1C (stereo not given) | 0.582 | 0.694 (inactive) | -0.136 | -0.126 | 0.886 | -0.0207 | 0.0879 | -0.589 | -0.644 | -1.24 | 0.586 | -1.39 | -0.636 | -0.934 | -0.424 | -0.475 | -0.0592 | -1.23 | 0.356 | -0.0535 (inactive) |
| COC(=O)[C@@]1(Cc2ccc(OC)cc2)[C@H]2c3cc(C(=O)N4CCCC4)n(Cc4ccc(C(F)(F)F)nc4)c3C[C@H]2CN1C(=O)c1ccccc1 | 0.948 | -0.325 (inactive) | 0.361 | 0.0224 | 0.737 | 0.297 | 0.511 | 0.524 | -0.249 | -0.308 | 1.4 | 1.22 | 1.14 | 0.683 | 0.0995 | -0.342 | 0.939 | 0.087 | 0.902 | -7.63 (inactive) |
| C=CCC(OC(C)=O)[C@@H]1[C@@H](N(Cc2ccc(-c3ccccc3)cc2)C(=O)c2cccc3ccccc23)c2cc(OCCCO)ccc2N1C(=O)Cc1ccc(OC)cc1 (stereo not given in full) | -0.276 | -0.064 (inactive) | 0.222 | 0.0092 | -0.208 | -0.212 | -0.338 | -0.205 | 0.475 | -0.0975 | 0.118 | -0.0598 | -0.109 | 0.698 | 0.921 | 0.285 | 0.508 | 0.0844 | 0.175 | 0.706 (inactive) |
| O=C1O[C@@H](c2ccccc2)[C@@H](c2ccccc2)N2[C@@H](c3ccccc3OCCO)[C@]3(C(=O)Nc4ccc(C#CCCO)cc43)[C@@H](C(=O)NC[C@H](O)c3ccccc3)[C@H]12 | 0.366 | 0.45 (inactive) | 0.307 | 0.255 | 0.557 | 2.25 | 1.31 | 1.28 | 0.454 | 1.12 | 1.32 | 1.25 | 1.06 | 0.847 | 1.27 | 0.835 | -0.928 | 0.831 | 0.891 | 0.808 (inactive) |
| C=CC[C@]1(C(=O)NCC(O)CO)COC(c2ccc(OCCCO)cc2)=N1 (stereo not given in full) | -0.506 | -0.181 (inactive) | 0.0897 | -0.0209 | 0.674 | 1.56 | 0.553 | -0.174 | -0.582 | -1.45 | -0.493 | 0.57 | -0.0726 | -1.36 | 0.821 | 1.01 | -0.565 | -0.513 | -0.326 | 0.0208 (inactive) |
| CC(C)C[C@@H]1NC(=O)[C@@H]2C[C@H](C(=O)NCCCCCCNC(=O)CS)[C@H](c3cccc(OCCO)c3)N2C1=O | -0.256 | 0.491 (inactive) | 0.248 | -0.123 | 0.228 | 1.94 | 0.252 | 1.29 | 1.36 | 0.862 | 1.74 | 1.26 | 0.114 | 0.892 | 1.42 | 1.71 | -0.0497 | 1.44 | 0.875 | -0.986 (inactive) |
| CC1CC/C=C\[C@H]2OC34C=CCN(c5ccc6ccccc6c5)C(=O)[C@H]3N(C(C)CO)C(=O)[C@@H]4C2C(=O)O1 (stereo not given in full) | -0.333 | -0.105 (inactive) | -0.226 | -0.181 | 0.725 | -0.976 | 0.105 | -0.849 | -0.837 | -0.654 | 0.0166 | -1.72 | -0.785 | -1.17 | -0.69 | -0.911 | 0.838 | -0.546 | -0.946 | -1.2 (inactive) |
| CC(C)N1C(=O)c2ccccc2[C@@H](C(=O)NCC(F)(F)F)[C@@H]1c1ccc(CO)cc1 | -0.826 | 0.492 (inactive) | -0.1 | -0.07 | 0.587 | 0.425 | -0.282 | -0.28 | -0.474 | 0.104 | -0.0668 | 0.0715 | 0.284 | -0.537 | 0.527 | 0.0683 | 1.41 | -0.232 | -0.348 | -0.189 (inactive) |
| C#CCN1[C@@H](Cc2ccccc2)C(=O)O[C@H](Cc2ccccc2)[C@@H]1/C=C/C1CC1 | -0.215 | 0.196 (inactive) | 0.0999 | -0.126 | 0.486 | 0.92 | -0.103 | 0.713 | 0.646 | -0.741 | 1.3 | 1.01 | 0.0423 | -0.287 | 1.27 | 0.43 | 4.04 | 1.1 | 0.884 | -0.415 (inactive) |
